# Assay results published in PubChem BioAssay AID1159580 (chemical genetic matrix, 2015).
# The whole screen tested about 5,500 compounds, of which about 2,000 (36%) were called active. Roughly 18% stayed inconclusive and do not appear here. The list shows a part of the results. Values without a mark were called inactive. Rule as the data show it: active = normalized growth mostly below about 0.91 (no sharp cut-off); inconclusive = no clear call, values can overlap the other calls; inactive = mostly above about 0.92.
# Assay: chemical genetic growth profiling, strain panel (AID 1159580);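 also: tested at 20 µM; growth read once vehicle control cultures reached saturation at 30 °C; 1 = growth at the plate median or of vehicle wells; lower values mean less growth of the strain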
# Settings: S. cerevisiae deletion strains, growth OD
smiles,measurement,setting,value
NC(=NC(=O)c1ccc(Cl)cc1)c1cccs1,normalized growth,"locus YAR019C, strain CDC15, stronger effect = lower value",0.944
same,normalized growth,"locus YBL105C, strain PKC1, stronger effect = lower value",0.964
same,normalized growth,"locus YBR135W, strain CKS1, stronger effect = lower value",0.95
same,normalized growth,"locus YBR136W, strain MEC1, stronger effect = lower value",0.949
same,normalized growth,"locus YBR160W, strain CDC28, stronger effect = lower value",0.951
same,normalized growth,"locus YDL017W, strain CDC7, stronger effect = lower value",0.964
same,normalized growth,"locus YDL028C, strain MPS1, stronger effect = lower value",0.933
same,normalized growth,"locus YDL101C, strain DUN1, stronger effect = lower value",0.969
same,normalized growth,"locus YDL108W, strain KIN28, stronger effect = lower value",0.946
same,normalized growth,"locus YDL132W, strain cdc53, stronger effect = lower value",0.951
same,normalized growth,"locus YDL214C, strain PRR2, stronger effect = lower value",0.8
same,normalized growth,"locus YDR052C, strain DBF4, stronger effect = lower value",0.96
same,normalized growth,"locus YDR054C, strain cdc34, stronger effect = lower value",0.951
same,normalized growth,"locus YDR226W, strain ADK1, stronger effect = lower value",0.951
same,normalized growth,"locus YDR477W, strain SNF1, stronger effect = lower value",0.828
same,normalized growth,"locus YER123W, strain YCK3, stronger effect = lower value",0.81
same,normalized growth,"locus YER133W, strain GLC7, stronger effect = lower value",0.775
same,normalized growth,"locus YFL009W, strain cdc4, stronger effect = lower value",0.954
same,normalized growth,"locus YFL029C, strain CAK1, stronger effect = lower value",0.949
same,normalized growth,"locus YFR003C, strain YPI1, stronger effect = lower value",0.959
same,normalized growth,"locus YFR019W, strain FAB1, stronger effect = lower value",0.938
same,normalized growth,"locus YFR028C, strain CDC14, stronger effect = lower value",0.948
same,normalized growth,"locus YGR040W, strain KSS1, stronger effect = lower value",0.833
same,normalized growth,"locus YGR052W, strain FMP48, stronger effect = lower value",0.794
same,normalized growth,"locus YGR092W, strain DBF2, stronger effect = lower value",0.533
same,normalized growth,"locus YHR030C, strain SLT2, stronger effect = lower value",0.902
same,normalized growth,"locus YHR079C, strain IRE1, stronger effect = lower value",0.698
same,normalized growth,"locus YHR082C, strain KSP1, stronger effect = lower value",0.934
same,normalized growth,"locus YHR205W, strain SCH9, stronger effect = lower value",0.798
same,normalized growth,"locus YIL147C, strain SLN1, stronger effect = lower value",0.956
same,normalized growth,"locus YJL095W, strain BCK1, stronger effect = lower value",0.795
same,normalized growth,"locus YJL128C, strain PBS2, stronger effect = lower value",0.921
same,normalized growth,"locus YJL157C, strain FAR1, stronger effect = lower value",0.833
same,normalized growth,"locus YJR016C, strain ILV3, stronger effect = lower value",0.957
same,normalized growth,"locus YJR066W, strain TOR1 (second series), stronger effect = lower value",0.904
same,normalized growth,"locus YJR066W, strain TOR1, stronger effect = lower value",0.884
same,normalized growth,"locus YKL048C, strain ELM1, stronger effect = lower value",0.901
same,normalized growth,"locus YKL067W, strain YNK1, stronger effect = lower value",0.824
same,normalized growth,"locus YKL101W, strain HSL1, stronger effect = lower value",0.877
same,normalized growth,"locus YKL193C, strain SDS22, stronger effect = lower value",0.942
same,normalized growth,"locus YKL203C, strain TOR2, stronger effect = lower value",0.9
same,normalized growth,"locus YLR113W, strain HOG1, stronger effect = lower value",0.607 (active)
same,normalized growth,"locus YLR133W, strain CKI1, stronger effect = lower value",0.83
same,normalized growth,"locus YLR403W, strain SFP1, stronger effect = lower value",0.789
same,normalized growth,"locus YML070W, strain DAK1, stronger effect = lower value",0.774
same,normalized growth,"locus YMR001C, strain CDC5, stronger effect = lower value",0.948
same,normalized growth,"locus YMR205C, strain PFK2 (second series), stronger effect = lower value",0.836
same,normalized growth,"locus YMR277W, strain FCP1, stronger effect = lower value",0.942
same,normalized growth,"locus YNL006W, strain LST8, stronger effect = lower value",0.97
same,normalized growth,"locus YNL020C, strain ARK1, stronger effect = lower value",0.821
same,normalized growth,"locus YNL161W, strain CBK1, stronger effect = lower value",0.95
same,normalized growth,"locus YNL183C, strain NPR1, stronger effect = lower value",0.721
same,normalized growth,"locus YNL207W, strain RIO2, stronger effect = lower value",0.949
same,normalized growth,"locus YNL222W, strain SSU72, stronger effect = lower value",0.957
same,normalized growth,"locus YNL307C, strain MCK1 (second series), stronger effect = lower value",0.82
same,normalized growth,"locus YOL078W, strain AVO1, stronger effect = lower value",0.944
same,normalized growth,"locus YOL136C, strain PFK27, stronger effect = lower value",0.774
same,normalized growth,"locus YOR061W, strain CKA2, stronger effect = lower value",0.82
same,normalized growth,"locus YOR119C, strain RIO1, stronger effect = lower value",0.834
same,normalized growth,"locus YOR231W, strain MKK1, stronger effect = lower value",0.734
same,normalized growth,"locus YOR329C, strain SCD5, stronger effect = lower value",0.949
same,normalized growth,"locus YPL031C, strain PHO85, stronger effect = lower value",0.8
same,normalized growth,"locus YPL153C, strain RAD53, stronger effect = lower value",0.844
same,normalized growth,"locus YPL204W, strain HRR25, stronger effect = lower value",0.806
same,normalized growth,"locus YPL209C, strain IPL1, stronger effect = lower value",0.955
same,normalized growth,"locus YPL256C, strain CLN2, stronger effect = lower value",0.67 (active)
same,normalized growth,"locus YPR025C, strain CCL1, stronger effect = lower value",0.953
same,normalized growth,"locus YPR106W, strain ISR1, stronger effect = lower value",0.932
same,normalized growth,"locus YPR111W, strain DBF20, stronger effect = lower value",0.915
same,normalized growth,"strain NNK1, stronger effect = lower value",0.932
same,normalized growth,"strain TSCII, stronger effect = lower value",0.939
